Measurements as given in PubChem BioAssay (NCI).
About 79,000 compounds went through this panel and 15% of them were active in at least one assay; those are over-represented in the sample as a whole. Values without a mark were called inactive. Active and inactive are the calls of the source. Cut-off read from the data, not from the text of the source: active = growth inhibition above about 70%; inactive = the rest.

Columns and labels:
[1] = NCI Yeast Anticancer Drug Screen. Data for the rad50 strain (AID 155);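 note: 0% = growth of vehicle-only cultures of the same strain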; settings: S. cerevisiae rad50 strain growth inhibition; at 50.0 µM; active compounds read high
Summary of the method: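 Vehicle-treated cultures provide the reference for the growth inhibition reported for compound-exposed, repair-deficient yeast.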

[2] = NCI Yeast Anticancer Drug Screen. Data for the mec2-1 strain (AID 157); settings: S. cerevisiae mec2-1 strain, at 50.0 µM, active compounds read high
Summary of the method: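 Test agents were screened against the mec2-1 yeast strain, with defined DNA repair or cell cycle alteration. Growth was scored as inhibition against vehicle-only controls.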

[3] = NCI Yeast Anticancer Drug Screen. Data for the sgs1 mgt1 strain (AID 161);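 note: 0% = growth of cultures given vehicle only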; settings: S. cerevisiae sgs1 mgt1 strain, at 50.0 µM, active compounds read high
Summary of the method: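 Inhibition of yeast growth, normalised to vehicle-treated controls, is reported for a strain bearing genetic alterations in DNA damage repair.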

[4] = NCI Yeast Anticancer Drug Screen. Data for the cln2 rad14 strain (AID 165);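 note: 0% = growth equal to vehicle treated cultures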; settings: S. cerevisiae cln2 rad14 strain, at 50.0 µM, active compounds read high
Summary of the method: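 Growth of compound-exposed yeast (cln2 rad14 genotype) measured and expressed as inhibition relative to vehicle.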

[5] = NCI Yeast Anticancer Drug Screen. Data for the bub3 strain (AID 167); settings: S. cerevisiae bub3 mutant strain, at 50.0 µM, active compounds read high
Summary of the method: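 Mutant yeast screening strain plus compound; vehicle-treated cultures serve as the 0% inhibition reference.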

[6] = NCI Yeast Anticancer Drug Screen. Data for the mlh1 rad18 strain (AID 175); settings: S. cerevisiae mlh1 rad18 strain growth inhibition; at 50.0 µM; active compounds read high
Summary of the method: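 In this whole-cell yeast screen, a strain with altered DNA damage repair is challenged with compound, and its growth is measured against matched vehicle-treated controls.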

SMILES	growth inhibition [1]	growth inhibition [2]	growth inhibition [3]	growth inhibition [4]	growth inhibition [5]	growth inhibition [6]
COC(=O)C(C(=O)c1ccccc1)C(C(=O)C(=O)Nc1ccc(OC)cc1OC)C(=O)C(=O)c1ccc(C)cc1 (centres undefined)	-1.3%	10.8%	3.7%	-3.9%	2.85%	19.6%
COc1cc(Nc2cnc3ccc(C(F)(F)F)cc3n2)cc(OC)c1OC	-0.3%	4.9%	1.15%	-0.8%	-16.9%	-3.5%
CC(NC(=O)OC(C)(C)C)C(=O)NC(Cc1ccccc1)C(=O)NCC(=O)ON=C1CCCC1 (centres undefined)	37.1%	4.1%	32.6%	7.3%	1.9%	23.6%
CCCCn1cnc2c(SC(C)C)nc(N)nc21	-13.1%	-2.15%	17.4%	-24.9%	8.8%	-16.2%
CC(=O)Nc1c(Cl)cccc1[N+](=O)[O-]	-25.1%	-18.8%	-4.75%	-26.4%	-5.8%	5.85%
COc1ccc(CC2(C(=O)O)NCCc3cc(O)c(OC)cc32)cc1O (centres undefined)	16.7%	-3.25%	-13.7%	4.15%	-0.5%	-5.5%
CCCCCCCCOc1ccc(C=Nc2ccc(C)cc2)cc1	-2.05%	19.3%	0.45%	-9.8%	16.9%	13%
C=CCc1cc(N)ccc1O	15.9%	8.9%	11.8%	11.8%	11.7%	7.9%
CC(=O)NC1CCCC(CC2CCCCC2)C1 (centres undefined)	18.4%	0.45%	-7.8%	-56%	17.6%	-14.9%
O=C(O)/C=C/C(=O)Nc1ccccc1Cl	10.4%	29.6%	48.9%	0%	42.2%	21%
O=c1c2ccccc2nc(-c2ccc(Br)cc2)n1NC1OC(CO)C(O)C(O)C1O (centres undefined)	7.05%	3.05%	5.2%	-2.2%	-9.15%	12.6%
Clc1cnc2ccccc2c1	24.4%	6%	14.1%	22.8%	2.7%	28.8%
CCC(N)CS(=O)(=O)O (centres undefined)	-33.7%	-19.6%	-9.9%	-61%	-26.8%	-45.1%
CCOC(=O)C1Cc2ccccc2OC1=O (centres undefined)	-9.4%	-15.2%	20.4%	12.8%	9.55%	3.85%
CC(=O)N1CC(=O)N2C(=O)/C(=C/c3ccc(Cl)cc3)N=C12	2.3%	1.35%	11.9%	3.35%	9.45%	-42.4%
CN(C(=O)c1ccc(Cl)cc1)C(=S)N1CCN(c2ccccn2)CC1	-66%	-33.8%	-36.6%	-3.7%	-13.9%	-43.5%
CC1=CC(=O)C(=Ic2ccccc2)C(=O)O1	11.2%	-8.25%	4.6%	9.65%	-3.85%	14.6%
CCOC(=O)[C@]1(Br)CC[C@]1(Br)C(=O)OCC	16.2%	-12.7%	-4.95%	10%	-29.1%	-62.8%
COC(=O)C12c3ccccc3C3C(c4ccccc41)C32 (centres undefined)	11.9%	13.5%	22.8%	17.6%	2.2%	20.6%
OC(C/C(=N\Nc1ccccc1)c1ccc(Br)cc1)(C(F)(F)F)C(F)(F)F	67.2%	97% (active)	88.8% (active)	85.7% (active)	44.9%	96.5% (active)

SMILES	growth inhibition [1]	growth inhibition [2]	growth inhibition [3]	growth inhibition [4]	growth inhibition [5]	growth inhibition [6]
C[C@]12CCC3c4ccc(OC(=O)c5ccccc5)cc4CC[C@H]3C1CC[C@@H]2OC(=O)C12OC1CCC2=O (some centres undefined)	-5.4%	-35.5%	-7.55%	1.75%	-27.9%	-9.85%
O=C(NCC1CC1)c1ccccc1NC(=O)c1cc2ccccc2oc1=O	-7.9%	-8.25%	8.4%	9.85%	18.7%	19.8%
O=[N+]([O-])c1cccc(/C=C/COc2ccccc2)c1	-1.35%	-10.4%	-10.8%	-48.7%	10.6%	-18.9%
O=C(O)C1CC2C3CC(C(=O)O)C(C3)C2C1 (centres undefined)	-15.8%	-24.7%	-5.55%	-1.85%	-10.8%	-13.9%
Cc1ccc(C)n1-n1c(-c2ccccc2)n[nH]c1=O	-19.8%	-20.9%	-2.7%	-3.4%	-27.7%	-12.3%
O=C(COc1ccc(Cl)cc1)NCCOC(=O)COc1ccc(Cl)cc1	37.5%	20.4%	12.2%	18.2%	21.3%	52.3%
Oc1ccc2cccc(O)c2c1	-17.6%	-33.6%	37.5%	19.9%	12%	3.9%
COC(=O)N1C2c3ccccc3C(c3ccccc32)N1C(=O)OC	6%	21.5%	11.3%	-54.8%	32.8%	33.8%
CC1=C2N3C[C@@H](n4c(=O)n(C)c(=O)n43)C23CCC1n1c(=O)n(C)c(=O)n13	-7.1%	-0.85%	17.9%	7%	-7.9%	-9.95%
CCCCc1ccccn1	-9.1%	4.15%	14.1%	-42.5%	7.4%	16.9%
O=[N+]([O-])c1ccc(-c2ccccc2CO)cc1	-9.55%	-10.2%	-25.6%	-33.5%	-6.95%	-26.6%
CCO/N=C(\C(=O)NO)c1ccccc1	-6.35%	1.6%	1.5%	-24.4%	-1.9%	13.2%
O=C(N/N=C1\C(=O)N(c2nccs2)C(=O)C(=O)C1c1nc2ccccc2s1)c1ccccc1O (centres undefined)	23.1%	16.9%	20.4%	30.1%	4.5%	34.1%
CC1=CC2=C(C(N)=O)C(=O)OC2(C)C(c2ccccc2)C1 (centres undefined)	-19.9%	-6.75%	4.65%	7%	1.85%	5.7%
CS(=O)(=O)Oc1ccccc1OS(C)(=O)=O	7.95%	8.85%	-14.3%	-27.1%	2.6%	-9.65%
O=C(O)c1ccc(S(=O)(=O)c2ccccc2[N+](=O)[O-])cc1	-12.9%	-10.3%	-35.8%	-19%	-12.1%	-38.6%
O=C(CN1CCN(Cc2ccccc2)CC1)N1CCCn2c1nc1ccccc1c2=O	-18.1%	-16.6%	-7.9%	7.6%	11.9%	-3.85%
CC(=O)Oc1cccc2c1C(=O)c1ccccc1C2=O	30%	5.3%	22.4%	-4.2%	11.3%	-10%
N#CCCN(c1ccc(C=O)cc1)S(=O)(=O)c1ccccc1	-0.1%	-13%	-1.75%	5.75%	-13.4%	-15.7%
